# Insulin prom up: MIN6 insulin promoter up-regulation; 0.3% of 190,000 active; z-score at 5 µM; AID 1625; MIN6 insulin promoter-GFP reporter, high-content imaging; stronger effect = higher value;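 active means z-score above 3 at 5 µM with at least 500 cells counted in the well; inconclusive means wells under 500 cells, flagged as cytotoxic or low count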
# Cl transport mod: modulates chloride dependent transport by human KCC2; KCC2 cells, thallium flux FluoZin-2 fluorescence; B-score of Tl+ flux slope (higher = more flux/activation; lower = inhibition) at 10 µM; 2.2% of 190,000 active; AID 1456;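 active means thallium flux slope and its plate-corrected score both differing from the plate sample mean at a set confidence after two filtering rounds, in either direction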;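 further: slope of fluorescence scaled to starting intensity during 10 to 20 s after thallium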
# Target sequence (Q9H2X9 whole entry, looked up): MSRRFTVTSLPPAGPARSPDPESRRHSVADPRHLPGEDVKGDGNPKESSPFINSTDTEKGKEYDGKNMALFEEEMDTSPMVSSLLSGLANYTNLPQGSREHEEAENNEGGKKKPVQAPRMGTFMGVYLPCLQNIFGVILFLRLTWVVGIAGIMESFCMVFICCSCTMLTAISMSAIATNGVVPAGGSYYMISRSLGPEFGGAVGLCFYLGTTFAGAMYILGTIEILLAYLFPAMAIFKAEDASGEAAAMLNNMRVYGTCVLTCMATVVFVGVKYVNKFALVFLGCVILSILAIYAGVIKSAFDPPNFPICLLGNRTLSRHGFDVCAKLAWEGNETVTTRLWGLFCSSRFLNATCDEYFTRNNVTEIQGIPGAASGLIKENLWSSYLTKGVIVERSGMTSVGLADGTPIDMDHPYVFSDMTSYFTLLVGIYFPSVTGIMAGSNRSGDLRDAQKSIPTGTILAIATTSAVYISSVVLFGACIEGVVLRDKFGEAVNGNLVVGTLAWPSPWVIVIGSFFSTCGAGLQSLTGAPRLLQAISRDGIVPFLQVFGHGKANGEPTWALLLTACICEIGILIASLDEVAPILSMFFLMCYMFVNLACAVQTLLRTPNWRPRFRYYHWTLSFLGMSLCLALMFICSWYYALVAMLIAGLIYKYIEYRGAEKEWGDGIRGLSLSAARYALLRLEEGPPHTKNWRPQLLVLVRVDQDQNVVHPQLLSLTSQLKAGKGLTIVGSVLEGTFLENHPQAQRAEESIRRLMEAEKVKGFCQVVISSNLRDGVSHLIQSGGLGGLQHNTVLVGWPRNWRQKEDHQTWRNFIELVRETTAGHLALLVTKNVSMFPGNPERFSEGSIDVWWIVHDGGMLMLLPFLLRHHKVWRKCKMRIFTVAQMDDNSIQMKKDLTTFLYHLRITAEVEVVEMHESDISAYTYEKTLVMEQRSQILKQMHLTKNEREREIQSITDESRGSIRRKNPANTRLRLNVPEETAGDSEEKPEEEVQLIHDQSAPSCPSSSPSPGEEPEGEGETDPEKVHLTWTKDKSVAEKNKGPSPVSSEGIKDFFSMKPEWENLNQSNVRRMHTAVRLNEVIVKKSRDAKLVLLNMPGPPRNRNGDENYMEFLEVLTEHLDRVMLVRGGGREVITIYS
# ROMK primary: human ROMK K+ channel modulation, primary screen; P48048; Tet-inducible ROMK, thallium flux fluorescence; actives lie on both sides; B-score at 10 µM; 2% of 130,000 active; AID 1918;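 active means signal ratio slope over the read window, or its plate-corrected B-score, at least 3 SD from the plate mean, either direction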;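 further: B-score of the F/F0 ratio slope over 7 to 12 s after thallium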
# Insulin prom inh: TRM-6 insulin promoter activity inhibition. AID 1273. 0.9% of 130,000 active. TRM-6 cells (human fetal islet line), insulin promoter-eGFP reporter, imaging; reporter expression induced with tamoxifen. inhibition, % at 2 µM;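 active means inhibition above the mean plus 3 SD, with well images judged a real hit on visual review, cut at about 60% in these data, passing the limit was not always enough; inconclusive means inhibition over the cutoff but images rejected on review; inactive means inhibition not above the cutoff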
# L major viab: inhibitors of Leishmania major promastigote growth; Leishmania major promastigotes, resazurin fluorescence viability; inhibition, % at 10 µM; AID 1063; 9% of 200,000 active; in the data active means inhibition above about 50%;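 further: promastigotes grown with compound for 44 hours at 28 °C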
# WT yeast gro inh: growth inhibition of WT yeast, mitochondrial fusion screen | mitochondrial fusion phenotypic screen, WT strain | 2.1% of 190,000 active | AID 1362 | inhibition, % at 10 µM; in the data active means inhibition above about 58%; tested in S. cerevisiae
# * hit, by the source's call; ? = inconclusive; . = no result given. Compounds with a hit are over-represented: about 12% of the library has one in this group of screens.
SMILES,Insulin prom up,Cl transport mod,ROMK primary,Insulin prom inh,L major viab,WT yeast gro inh
O=C(Cc1ccc(F)cc1)N/N=C/c1ccccn1,-0.08,1.13,-0.392,0.0,-4.5,-6.0
CCCCCC1CC(CC(=O)NC(=S)Nc2ccccc2Cl)C(=O)O1 (stereo not drawn),0.11,1.8,-0.536,.,-7.5,61.0*
CC(C)(C)C1CCC(OCC(O)CN2CCN(c3ccccn3)CC2)CC1 (stereo not drawn),-0.85,-0.538,-1.22,6.7,93.7*,31.3
CS(=O)(=O)N(CC(=O)N1CCN(c2ccccc2)CC1)c1ccc(Cl)c(C(F)(F)F)c1,-0.28,-4.77,0.0247,-13.8,89.2*,-2.9
CCN(CC)S(=O)(=O)c1ccc2c(c1)nc(CCC(=O)OCC(=O)Nc1cc(OC)cc(OC)c1)n2C,0.98,-2.76,.,24.7,63.7*,3.7
CCN(c1cccc(C)c1)S(=O)(=O)c1ccc(OC)c([N+](=O)[O-])c1,.,-0.615,1.19,.,-1.6,-5.2
CCOC(=O)c1cc(=O)n2nc(-c3ccccc3F)nc2s1,0.98,.,-0.000955,85.7*,2.8,-3.1
CCc1c(C)sc(NC(=S)N2CC(C)OC(C)C2)c1C(=O)OC (stereo not drawn),-1.52,2.82,0.0737,.,4.2,64.5*
O=C(NC1(C(F)(F)F)NC(=O)N(Cc2cccnc2)C1=O)c1ccccc1 (stereo not drawn),0.09,-0.791,.,28.6,-5.5,-6.1
O=C(NCCc1ccccc1)N1CCCC(CNS(=O)(=O)Cc2ccccc2)C1 (stereo not drawn),0.25,-0.0327,-0.187,.,0.0,-1.8
CC(=O)NNC(=S)NC(=O)c1cccc([N+](=O)[O-])c1,-0.19,1.58,1.84,-3.9,67.6*,11.0
Nc1ncnc(Sc2ncccn2)c1[N+](=O)[O-],-0.27,-0.459,-0.448,.,59.3*,29.1
CCn1cc(C(=O)OCC(=O)c2cc(C)n(-c3ccccc3F)c2C)c(=O)c2ccc(C)nc21,-0.06,-1.62,.,32.0,52.9*,-33.0
COc1cccc(-n2c(=O)[nH]cc(C(=O)Nc3ccc4c(c3)OCCO4)c2=O)c1,0.34,-0.717,.,.,-5.8,11.0
CCOC(=O)c1ccc(NC(=O)CSc2nnc(CNC(=O)c3ccccc3F)o2)cc1,-0.35,-0.29,-0.981,-42.9,91.0*,0.5
CN(CC(=O)NC1CCCc2ccccc21)S(=O)(=O)c1cccs1 (stereo not drawn),.,-0.627,-1.12,0.0,3.7,-8.7
CCC(C)C(=O)Nc1nc(C)c(-c2csc(Nc3cc(Cl)ccc3OC)n2)s1 (stereo not drawn),-1.15,-0.586,.,-24.4,42.5,24.2
Cc1ccc(/C=N/NC(=O)c2ccccc2OCc2cccc(Br)c2)o1,-0.31,-2.19,-2.12,.,29.8,30.4
Cc1cc(C)nc(/N=C(\N)Nc2ccc(OCc3ccccc3)cc2)n1,-3.96,0.349,-0.689,.,100.2*,14.4
CC(C)NCC(O)COCCOc1ccc(C(C)(C)C)cc1 (stereo not drawn),-0.5,0.626,.,.,22.6,-5.0
CC1CCCCN1S(=O)(=O)c1ccc(C(=O)Nc2nnc(-c3ccncc3)o2)cc1 (stereo not drawn),.,-0.471,-1.36,10.0,8.3,7.8
COCCNC(=O)[C@@]1(Cc2ccccc2)C=C[C@@H](C)N1C(C)=O,-0.07,0.134,0.496,59.1,-6.4,-6.4
O=C(N/N=C/c1ccco1)c1ccc(Br)o1,-0.37,0.548,0.927,.,-1.0,-10.3
CCC(C)c1ccc(OCCn2ccnc2)cc1 (stereo not drawn),-0.46,-0.0332,-0.0527,33.3,59.6*,70.8*
Cc1ccc(-n2nc3c(c2NC(=O)c2c(-c4ccccc4Cl)noc2C)CS(=O)(=O)C3)c(C)c1,0.03,.,.,-9.1,15.9,3.9
Cc1ccc(-n2nc(C)c(NS(=O)(=O)c3ccccc3)c2C)cc1C,-1.17,.,.,-16.7,0.9,20.6
C/C(=N\Nc1ccc([N+](=O)[O-])cc1)c1cccc(N)c1,0.46,-1.17,-0.0555,.,61.2*,11.7
CCN(CC)S(=O)(=O)c1ccc(-c2nnc(SCC(=O)Nc3nnc(C)s3)n2CC)cc1,0.28,-0.772,-0.309,50.7,-11.7,-17.3
N#C/C(=C\c1cccc([N+](=O)[O-])c1)C(=O)NCc1ccc(Cl)cc1,-0.29,1.42,-0.0665,.,50.6*,25.6
CCc1nnc(NC(=O)CSc2nnc(-c3ccccc3O)n2-c2ccc(C)cc2C)s1,-0.22,-0.525,.,42.1,98.9*,25.1

# Compound activity as filed in PubChem BioAssay.
